Our source for the growth inhibition values is PubChem BioAssay (NCI).

Several values for one entry are separate records, joined by “and”; a condition that tells them apart may be missing. Equal values may be shown once. This is part of a sample that, as a whole, favours compounds with a hit. Of some 79,000 tested, about 15% had one in any assay. Values without a mark were called inactive. Activity calls are given as the source filed them. No stated cut-off is given here; in the data, active means growth inhibition above about 70%; inactive means the rest.

The nature of assay [1]: NCI Yeast Anticancer Drug Screen. Data for the rad50 strain (AID 155).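 Further: 0% = growth of vehicle-only cultures of the same strain.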 The note with it: S. cerevisiae rad50 strain growth inhibition, hits give high values; at 50.0 µM unless noted. In outline: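 A DNA repair-deficient yeast mutant serves as the test organism; compound-induced growth inhibition is calculated against vehicle-treated cells.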
Assay [2] in a line: NCI Yeast Anticancer Drug Screen. Data for the mec2-1 strain (AID 157). Particulars: S. cerevisiae mec2-1 strain, hits give high values; at 50.0 µM unless noted. The gist of the method: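 Using mec2-1 yeast: add compound, measure growth, express inhibition versus vehicle-treated cultures.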
The nature of assay [3]: NCI Yeast Anticancer Drug Screen. Data for the sgs1 mgt1 strain (AID 161).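 Further: 0% = growth of cultures given vehicle only.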 The note with it: S. cerevisiae sgs1 mgt1 strain, hits give high values; at 50.0 µM unless noted. The gist of the method: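 Compounds are added to genetically altered yeast, and growth is compared with cultures given vehicle alone to give percent inhibition.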
Assay [4] is described as follows: NCI Yeast Anticancer Drug Screen. Data for the cln2 rad14 strain (AID 165).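 Further: 0% = growth equal to vehicle treated cultures.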 The note with it: S. cerevisiae cln2 rad14 strain, hits give high values; at 50.0 µM unless noted. In outline:
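Yeast strain cln2 rad14, bearing defects in cell cycle control and DNA repair, serves as the test system; values reflect growth inhibition compared with vehicle.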

Assay [5] in a line: NCI Yeast Anticancer Drug Screen. Data for the bub3 strain (AID 167). The note with it: S. cerevisiae bub3 mutant strain, hits give high values; at 50.0 µM unless noted. The gist of the method: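 Inhibition values come from growth of compound-treated mutant yeast normalised to vehicle-treated controls.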
The nature of assay [6]: NCI Yeast Anticancer Drug Screen. Data for the mlh1 rad18 strain (AID 175). The note with it: S. cerevisiae mlh1 rad18 strain growth inhibition, hits give high values; at 50.0 µM unless noted. In outline:
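Steps: expose repair-defective yeast to compound; measure growth; express inhibition against vehicle-treated controls.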

In the case of `CCCCCCC1(C)NC(=O)NC1=O` (stereo not drawn), the growth inhibition in assay [1] is -20.2%; in assay [2], -11.8%; in assay [3] it was -2.15%; in assay [4], -77.1%; in assay [5], 6.3%; in assay [6] it was -8.3%.
For `Cc1ccc(C)c(NC(=O)c2cccc(C(=O)Nc3cc(C)ccc3C)c2)c1`, the growth inhibition was -13.1% in assay [1]; 0.45% in assay [2]; -4.3% in assay [3]; 8.05% in assay [4]; 7.95% in assay [5]; 7% in assay [6].
`CC(=O)OCC1COC(c2ccc(C)cc2)O1` (stereo not drawn): the growth inhibition is 12.9% in assay [1]; -2.1% in assay [2]; -13.8% in assay [3]; -2.5% in assay [4]; -4.45% in assay [5]; -11.8% in assay [6].
As to `CC(=O)N1C(Nc2cnc3ccccc3c2)CCN1c1ccccc1` (stereo not drawn), the growth inhibition is -31.4% in assay [1]; -48.6% in assay [2]; -13.8% in assay [3]; 0.4% in assay [4]; 1.25% in assay [5]; -14% in assay [6].
With `CNCc1cc(Br)cc(Br)c1O`, the growth inhibition is 6.9% in assay [1]; -6.2% in assay [2]; 15.4% in assay [3]; -43.1% in assay [4]; 1.45% in assay [5]; -2.6% in assay [6].
As to `COc1ccc(-c2nnc(N)s2)cc1OC`, the growth inhibition in assay [1] is 16.4%; in assay [2], 2.7%; in assay [3], 2.8%; in assay [4], -1.6%; in assay [5], -7.05%; in assay [6], 6.35%.
As for `NC(=O)c1ccc(F)cc1`, the growth inhibition in assay [1] was -42.3%; in assay [2], -29.6%; in assay [3], -7.7%; in assay [4], -16.1%; in assay [5] it was -18.2%; in assay [6], -10.5%.
Take `CC1=C(C(=O)OC(C)(C)C)C(c2ccc([N+](=O)[O-])cc2)C(C(=O)OC(C)(C)C)=C(C)N1`: the growth inhibition is 0.2% in assay [1]; -4.9% in assay [2]; 3.85% in assay [3]; 12.2% in assay [4]; -12.8% in assay [5]; 15.4% in assay [6].
On to `O=C(c1ccccc1)c1ccc2ccccc2c1`, for which the growth inhibition in assay [1] is 24.8%; in assay [2] it was 13%; in assay [3] it was 0.65%; in assay [4], -13.2%; in assay [5], 14.9%; in assay [6], 28.3%.
In the case of `O=S1(=O)C2C=CC1C(Br)C(Br)CC2` (stereo not drawn), the growth inhibition in assay [1] is -9.4%; in assay [2], 13.9%; in assay [3], 26.8%; in assay [4], 12%; in assay [5], -0.15%; in assay [6], 20.4%.
As for `CCCCC(OC(=O)c1ccccc1)c1cc(OC(=O)c2ccccc2)c2c(c1OC(=O)c1ccccc1)CC(C)=C(C)C2` (stereo not drawn), the growth inhibition in assay [1] was 84% (active); in assay [2], 49.6%; in assay [3], 99% (active); in assay [4] it was 53.4%; in assay [5] it was 48.2%; in assay [6] it was 56.2%.
`CC1(C)C2=CC3(C)N(CN2c2ccccc21)c1ccccc1C3(C)C` (stereo not drawn): the growth inhibition in assay [1] was 17.1%; in assay [2] it was 24.4%; in assay [3], 18.8%; in assay [4] it was 7%; in assay [5], 12.9%; in assay [6], 15.9%.
Turning to `CCOC(=O)c1sc2c(c1OC(=O)c1ccc(OC)cc1)c(=O)n(-c1ccccc1)c(=S)n2-c1ccccc1`, the growth inhibition in assay [1] is 39.5%; in assay [2], 9.65%; in assay [3] it was 23.4%; in assay [4], 17.5%; in assay [5], 31%; in assay [6], 38.4%.
`CC(Oc1c(Cl)cc(Cl)cc1Cl)C(=O)O` (stereo not drawn): the growth inhibition in assay [1] is -13.7%; in assay [2], -51.8%; in assay [3], -8.6%; in assay [4], 12.8%; in assay [5], -34.9%; in assay [6], -15.8%.
As for `CC(C)=C1C2C(C13C(=O)OC(C)(C)OC3=O)C2(C)C` (stereo not drawn), the growth inhibition in assay [1] is -10.5%; in assay [2], -16.9%; in assay [3], -11.6%; in assay [4], 7.9%; in assay [5], -21.6%; in assay [6], -9.2%.
On to `C#CC(O)C1OC(C)(C)OC1C1COC(C)(C)O1` (stereo not drawn), for which the growth inhibition is 4.15% in assay [1]; 6.5% in assay [2]; 13.2% in assay [3]; -4.4% in assay [4]; -3.6% in assay [5]; -5.65% in assay [6].
Regarding `CCN(CC)CCOC(=O)c1cc2ccccc2s1`, the growth inhibition in assay [1] is 23.2%; in assay [2] it was 8.85%; in assay [3], 13.1%; in assay [4], 2.85%; in assay [5] it was -1.35%; in assay [6], 10.4%.
Turning to `COc1ccc(OC)c(/C=N\NC(=O)N/N=C/c2cc(OC)ccc2OC)c1`, the growth inhibition was -9.4% in assay [1]; -20.6% in assay [2]; 11.3% in assay [3]; -2.05% in assay [4]; 22.8% in assay [5]; -3.9% in assay [6].
`Cc1ccc(OCC2OC(n3cnc4c(Cl)ncnc43)CC2Oc2ccc(C)cc2)cc1` (stereo not drawn): the growth inhibition in assay [1] was -1.2% and 20.8%; in assay [2], -10.2% and 3.5%; in assay [3], 0.05% and 45%; in assay [4], -6.6% and 15.3%; in assay [5], -5.6% and 34%; in assay [6], -32.6% and -25.1%.
Consider `Nc1ccc(C(=O)O)cc1N`, for which the growth inhibition in assay [1] is 17.5%; in assay [2], 46.6%; in assay [3] it was 15.4%; in assay [4], 15.3%; in assay [5], 1.45%; in assay [6], 45.5%.
Turning to `CCOC(=O)C(CCc1ccccc1[N+](=O)[O-])(CCc1ccccc1[N+](=O)[O-])C(=O)OCC`, the growth inhibition is 12.3% in assay [1]; -0.7% in assay [2]; 6.35% in assay [3]; -9% in assay [4]; 10.7% in assay [5]; 37.7% in assay [6].
Consider `Cc1ccc(S(=O)(=O)N2C(=O)CCC2C(=O)O)cc1` (stereo not drawn), for which the growth inhibition in assay [1] was -0.95%; in assay [2], -5.65%; in assay [3] it was 10.6%; in assay [4], -17.1%; in assay [5] it was 2.2%; in assay [6] it was 2.7%.
Turning to `O=C1c2ccccc2C(=O)N1CCCCCCS(=O)(=O)Cl`, the growth inhibition in assay [1] was 13.7%; in assay [2], 10.9%; in assay [3] it was -2.75%; in assay [4], -16.9%; in assay [5], -7.35%; in assay [6], 0.55%.
